Screens as filed in PubChem BioAssay.
The list is not random: actives were taken first. Their share in the collection is about 21%.
Shiga inhibitor: Shiga toxin inhibition | Vero cells, Shiga toxin protein synthesis inhibition reporter | inhibition, % at 38.7 µM | 290,000 tested, 9.2% active | AID 2315; in the data active = inhibition mostly above about 28%, no sharp cut-off; inactive = mostly below about 43%; also: 0% is about no effect
Pf growth 96h: P. falciparum growth inhibition at 96 hour, primary screen for plastid delayed-death inhibitors | AID 504834 | 320,000 tested, 6.9% active | Potency, µM (highest dose often 28.7 µM), for inactives: at the top dose activity change, negative = inhibition, actives largely listed as inhibitors | P. falciparum luciferase reporter growth, 96 h; also: potency is read from the fitted curve at half-maximal effect; % is scaled to controls: 0 for no effect and ±100 for the full control effect
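Compounds incubated with erythrocytes infected by luciferase-expressing P. falciparum (2% hematocrit, 0.05% parasitemia final) for 96 hours, 37 C in 5% CO2. Growth inhibition scored as decreased luciferase luminescence.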
Cycloheximide cs: affects cycloheximide protein synthesis inhibition readout, counter-screen | 300,000 tested, 12% active | cell reporter, cycloheximide protein synthesis inhibition counterscreen | max response, %; in the data active = max response mostly above about 13%, no sharp cut-off; inactive = mostly below about 14%; also: read at 38.3 µM for the half of the compounds with a filed dose; 0% is about no effect
Pf growth 48h: P. falciparum growth inhibition at 48 hours (one generation) | AID 504832 | Potency, µM (series often up to 28.7 µM), for the others: top-dose activity change, negative = inhibition, actives largely listed as inhibitors | 310,000 tested, 5.9% active | P. falciparum luciferase growth in erythrocytes, 48 h; also: potency is read from the fitted curve at half-maximal effect; % is scaled to controls: 0 for no effect and ±100 for the full control effect
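Erythrocytes infected with P. falciparum carrying an integrated firefly luciferase reporter (2% hematocrit, 0.1% parasitemia final) were exposed to compounds in RPMI 1640 with 0.5% Albumax at 37 C, 5% CO2. Growth inhibition was scored as reduced luminescence.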
* marks the source's active call; other numbers are inactive results; ? = inconclusive; · = no result shown; [ ] = remark or other dose. Unless noted, calls follow the shape of the dose curve; as a rule, active = well fitted inhibition curve with a large enough effect; inconclusive = small, poorly fitted or top-dose-only effect, or another doubt; inactive = no such curve, though single readings can be large or run the other way.

SMILES | Shiga inhibitor | Pf growth 96h | Cycloheximide cs | Pf growth 48h
Cc1cc(C)nc(SCc2nc3ncccn3c2Br)n1 | 6 | 4.1µM* | -6 | 8.3µM*
Cc1ccccc1-c1noc(-c2ccccc2C(=O)NCc2ccco2)n1 | 60* | -17% | 18* | -12%
OCC[C@H]1C[C@H](O)[C@@H](O)[C@]2(Cc3ccccc3CCO2)O1 | · | -27% | · | 9%
CC(C)N=C(NS(=O)(=O)c1ccccc1)C(Cl)(Cl)Cl | 38* | ? | 19* | ?
C/C(=N/Nc1ccccc1[N+](=O)[O-])c1ccc([N+](=O)[O-])cc1 | -7 | ? | -8 | 24%
O=C(Cn1cnc(S(=O)(=O)N2CCCC2)c1)Nc1cccc(Br)c1 | -2 | 12µM* | -4 | 13%
O=c1c2c(nc3nc(NCc4cccc(Cl)c4)[nH]n13)CCC2 | 14 | 19% | 2 | 8%
O=c1c2ccccc2c(=O)n2n1Cc1ccccc1C2 | 20 | 25% | 14* | 54%
C/C(=N\Nc1ccc([N+](=O)[O-])cc1)c1cccc(N)c1 | 123* | 144% | 39* | 178%
Cc1ccccc1CNc1ncnc2cc(Cl)ccc12 | -9 | ? | -2 | ·
COc1cccc(CN2CC(C(=O)NCc3cnn(C)c3)CCC2=O)c1 (stereo unspecified) | 8 | -5% | -2 | 3%
CCOC(=O)c1ccc(NC(=O)c2sc3nc(N4CCOCC4)c4c(c3c2N)CCCC4)cc1 | -5 | ? | -8 | -8%
O=C(CSc1nc(C(F)(F)F)cc(=O)[nH]1)Nc1nccs1 | · | 4% | · | -15%
Cc1ccc(OCCCCNC2CCCCC2)c(C)c1 | -4 | 0% | 7 | ?
O=C(NCCCO)C(=O)Nc1cc2c3c(c1)CCC(=O)N3CCC2 | 2 | 38% | -2 | 19%
CCOC(=O)C1(Cc2cccc(OC)c2)CCCN(C(=O)c2ccc(OC)o2)C1 (stereo unspecified) | 113* | 40% | 41* | ?
COc1cccc(C(C(=O)NC2CCCC2)N(C(=O)c2ccco2)c2ccc(C(C)=O)cc2)c1OC (stereo unspecified) | 6 | -6% | 4 | ?
CC1CCN(C(=S)NCCc2ccccc2)CC1 | 82* | 191% | 30* | ·
O=C(NNc1cccc(Cl)n1)c1c(Cl)cccc1Cl | -11 | 337% | -7 | 36%
c1ccc2c(Nc3nc(-c4ccncc4)nc4ccccc34)cccc2c1 | -8 | ? | -2 | ?
O=C(c1ccc2c(c1)OCCO2)C1CCN(C(=O)Nc2ccc(F)cc2)CC1 | 19 | ? | 15 | -26%
COc1cccc(C(=O)Nc2ccc(C(=O)c3ccncc3)cc2)c1 | 4 | 41% | 17* | 0%
Nc1ccccc1C#Cc1ccccc1 | 88* | 94% | 64* | 166%
Cc1cc(C)n(-c2ccc(C(=O)NCc3ccc4c(c3)OCO4)cc2)n1 | -14 | -16% | -5 | 1%
CC(C)OC(=O)c1sc2nc(-c3ccccc3)ccc2c1N | 144* | 345% | 66* | 192%
SMILES | Shiga inhibitor | Pf growth 96h | Cycloheximide cs | Pf growth 48h
Cc1ccc2sc3ccc(NC(=O)c4ccccc4Cl)cc3c(=O)c2c1 | 43* | ? | 35* | ?
Cc1ccc(-c2nc3cnccn3c2Nc2ccccc2)o1 | 12 | -19% | 15 | ·
Cc1cccc(NC(=O)c2cnc3sccn3c2=O)c1 | 77* | 412% | 56* | 160%
O=[N+]([O-])c1ccc(N=Nc2c(Cl)cc(O)cc2Cl)cc1 | 111* | ? | 29* | ?
Nc1nc(N)c2nc(-c3ccccc3)c(N)nc2n1 | -17 | 3.8µM* | -4 | 1.7µM*
Cc1ccc(C(=O)CSc2nnc(C)s2)cc1 | 66* | ? | 53* | 145%
O=C(O)c1ccc(S(=O)(=O)N2CCC(c3nc(-c4ccccc4Cl)no3)CC2)cc1 | 19 | 9.3µM* | -4 | -24%
CCn1c(=O)c(C(=O)CN(C)CC(=O)Nc2ccccc2Br)c(N)n(Cc2ccccc2)c1=O | · | ? | · | 10µM*
Cc1nc(Cl)c(C(=O)NCCc2ccccc2)c(C)c1[N+](=O)[O-] | 17 | -12% | 0 | -14%
CNC(=O)CSc1nnc(-c2cnccn2)n1C | 18 | 22% | -5 | 13%
C=CCN(CC=C)C(=O)c1ccc2nc(Cc3ccc(OC)c(OC)c3)oc2c1 | 13 | ? | 17* | ?
N/C(=N\OC(=O)CCCc1ccccc1)c1ccccc1 | 27 | 40% | 31* | 25%
COc1cccc(/C=N/NC(=O)CSc2ccccc2C)c1O | 37* | 0% | 17 | ?
CC(C)CN(CC(C)C)C(=S)Nc1ccc(Cl)cc1 | -7 | ? | 2 | -1%
COc1ccc(NC(=O)C2CCCN(CCCc3ccccc3)C2)cc1OCC(C)C (stereo unspecified) | -10 | 68% | -3 | ?
COc1ccc(C2Nc3cccc4cccc(c34)N2)cc1Br | -3 | ? | 1 | 10µM*
COc1cccc(C(=O)NNC(=O)Cc2ccc(Cl)cc2)c1 | -14 | 2.9µM* | -2 | 5%
O=C(COc1ccccc1)NCCn1ccc2ccccc21 | 9 | 37% | 5 | -5%
CCCCn1cc(C(=O)c2cc(Br)ccc2O)cc(C#N)c1=O | -4 | 2.1µM* | -1 | 1.7µM*
O=C(CSc1ncnc2nc[nH]c12)c1ccccc1 | 100* | 82% | 35* | 95%
COc1cc(/C=C/C(O)=C/C(=O)/C=C/c2ccc(O)cc2)ccc1O | · | ? | · | 12µM*
COc1cc(/C=N/NC(=O)c2ccncc2)ccc1OC(C)=O | -11 | ? | -2 | 8%
COc1cc(/C=C/C(=O)OCC(=O)N2CCN(S(=O)(=O)c3ccc(C)cc3C)CC2)cc(Cl)c1OC | · | -3% | · | -22%
O=S(=O)(Nc1cc(S(=O)(=O)N2CCOCC2)ccc1NCC1CCCO1)c1ccccc1F (stereo unspecified) | · | 12% | · | -3%
CCCCn1c(N)c(N(CC(C)C)C(=O)C2=NN(c3cc(C)ccc3C)C(=O)CC2)c(=O)[nH]c1=O | · | -1% | · | 0%
SMILES | Shiga inhibitor | Pf growth 96h | Cycloheximide cs | Pf growth 48h
Clc1ccc(-c2cn3cccnc3n2)cc1 | 22 | 109% | 19* | ·
COc1ccc(CNC(=O)CCc2c[nH]c3ccccc23)cc1 | 1 | -2% | 1 | -6%
O=C(CSc1nnc(CNC(=O)c2ccccc2F)o1)NC1CCCCC1 | -3 | 32% | 2 | 12%
Cc1cc2occ(CC(=O)N(C)CC(=O)Nc3ccccc3C(F)(F)F)c2cc1C | · | -13% | · | -22%
CC(C)c1ccccc1NC(=O)Cn1c(/C=C/c2ccccc2)nc2ccccc21 | 53* | 88% | 36* | 88%
Cc1nnc(SCC(=O)Nc2ccc3c(c2)OCO3)n(N)c1=O | 27 | 0% | 9 | 4%
